Records with an inconclusive call do not appear. Activity calls are given as the source filed them. Calls follow the shape of the dose curve; as a rule, active = well fitted inhibition curve with a large enough effect; inconclusive = small, poorly fitted or top-dose-only effect; inactive = flat fitted curve, though single readings scatter.
Columns and labels:
Experiment in all cases: qHTS profiling for inhibitors of Plasmodium falciparum proliferation (AID 504749); also: nearly all actives have a fitted effect of over 60% in size
Details in all cases: P. falciparum in erythrocytes, SYBR Green DNA, 72 h; series mostly up to 28.7 µM
CP250 = tested on: CP250
In short: (§1)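 Parasite proliferation within erythrocytes, 72 h exposure. Endpoint: SYBR Green I fluorescence after overnight lysis at room temperature. Controls: 0.29 uM artemisinin, DMSO.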

CP252 = tested on: CP252
In short: as §1

CP256 = tested on: CP256
In short: as §1

CP260 = tested on: CP260
In short: as §1

CP262 = tested on: CP262
In short: as §1

CP265 = tested on: CP265
In short: as §1

CP266 = tested on: CP266
In short: as §1

CP269 = tested on: CP269
In short: as §1

CP286 = tested on: CP286
In short: as §1

CP291 = tested on: CP291
In short: as §1

CP297 = tested on: CP297
In short: as §1

CP305 = tested on: CP305
In short: as §1

CP315 = tested on: CP315
In short: as §1

CP325 = tested on: CP325
In short: as §1

CP329 = tested on: CP329
In short: as §1

CP335 = tested on: CP335
In short: as §1

DFO2036 = tested on: DFO2036
In short: as §1

DIV14 = tested on: DIV14
In short: as §1

DIV17 = tested on: DIV17
In short: as §1

DIV30 = tested on: DIV30
In short: as §1

Dd2 = tested on: Dd2
In short: as §1

ECU = tested on: ECU
In short: as §1

FAB9 = tested on: FAB9
In short: as §1

GB4 = tested on: GB4
In short: as §1

HB3 = tested on: HB3
In short: as §1

ICS = tested on: ICS
In short: as §1

JCK = tested on: JCK
In short: as §1

N140 = tested on: N140
In short: as §1

P93_24 = tested on: P93_24
In short: as §1

P94_40 = tested on: P94_40
In short: as §1

PAD = tested on: PAD
In short: as §1

PC15 = tested on: PC15
In short: as §1

PC26 = tested on: PC26
In short: as §1

PC49 = tested on: PC49
In short: as §1

SC27B = tested on: SC27B
In short: as §1

TAB109 = tested on: TAB109
In short: as §1

TAB113 = tested on: TAB113
In short: as §1

TAB165 = tested on: TAB165
In short: as §1

W2 = tested on: W2
In short: as §1

Measured: Potency

CC(/C=C1\SC(=S)N(CC(=O)O)C1=O)=C\c1ccccc1
inactive: all assays above

From PubChem BioAssay (NCATS)
